Screen size: about 1,300 compounds; about 270 (21%) were called active. The rule behind the calls is not given here. These entries were drawn from the full list. Results with a measured potency or affinity are listed apart.
Assay: SK-MEL-5 parental cell viability loss, dose response, orthogonal assay for MITF inhibitor project, CellTiter-Glo, cherry-picked, set 3 (AID 493240)
Conditions: SK-MEL-5 viability, ATP luminescence (CellTiter-Glo), 24 h; series mostly up to 35 µM
For O=C(NC1CCCCC1)c1cc2cc(Br)ccc2o1, the outcome was “inactive”. For C=CCOc1ccc(/C=C/C(C)=N\O)cc1, the outcome was “inactive”. For Cc1cc(C)c(C#N)c(SCc2nnc(-c3ccccc3)o2)n1, the outcome was “inactive”. For COc1ccc2nc(C)cc(SCC(=O)N/N=C/c3ccc(O)cc3O)c2c1, the outcome was “inactive”. For O=C(CNC(=O)c1ccc(Br)cc1)c1ccccc1, the outcome was “inactive”. For Nc1ccc(Oc2cccc(Oc3ccc(N)cc3)c2)cc1, the outcome was “inactive”. For O=C(Nc1cc(-c2nc3ncccc3o2)ccc1Cl)c1ccc([N+](=O)[O-])o1, the outcome was “inactive”. In the case of COc1ccc(C[C@H]2CN3C(=NC[C@@H]3C(C)C)N2CCNC(=O)c2ccc(C)c(Br)c2)cc1, the outcome is reported as “inactive”. In the case of CCOc1ccc(C(=O)Nc2cccc(C(=O)O)c2C)cc1Cl, the outcome is reported as “inactive”. With COc1cccc(C(=O)Oc2c(CN3CCOCC3)cc(Cl)c3cccnc23)c1 the outcome was “inactive”. With O=C(N/N=C/c1ccc([N+](=O)[O-])s1)c1ccccc1 the outcome was “inactive”. With O=C(CNC(=O)c1cccc(F)c1)N/N=C/c1ccc([N+](=O)[O-])s1 the outcome was “inactive”. With CCOc1ccc(NC(=O)CCC(=O)N/N=C/c2ccc([N+](=O)[O-])s2)cc1 the outcome was “inactive”. With O=C(N/N=C/c1ccc([N+](=O)[O-])s1)c1cccc(Br)c1 the outcome was “inactive”. In the case of Cc1ccccc1C(=O)N/N=C/c1ccc([N+](=O)[O-])s1, the outcome is reported as “inactive”. In the case of Cc1onc(-c2ccccc2)c1C(=O)N/N=C/c1ccc([N+](=O)[O-])s1, the outcome is reported as “inactive”. For O=C(N/N=C/c1ccc([N+](=O)[O-])s1)c1ccccc1Br, the outcome was “inactive”. In the case of CC(=O)c1ccc(S(=O)(=O)N2CCN(C(=O)/C=C/c3ccc4ccccc4n3)CC2)cc1, the outcome is reported as “inactive”. In the case of CN(C)c1ccc(/C=N/N2CCN(c3ccccn3)CC2)cc1, the outcome is reported as “inactive”. In the case of CC(=O)Nc1nc(C)c(-c2csc(Nc3cccc(C(C)=O)c3)n2)s1, the outcome is reported as “inactive”. For O=C(O)c1ccccc1C(=O)Nc1ccc(Oc2cccc3ccccc23)cc1, the outcome was “inactive”. For O=C(Nc1ccc(N2CCOCC2)c(Cl)c1)c1cccc(F)c1, the outcome was “inactive”. In the case of O=C(Cc1ccccc1)NCC(=O)N/N=C/c1ccc([N+](=O)[O-])s1, the outcome is reported as “inactive”. In the case of O=C(CNC(=O)c1ccccc1)N/N=C/c1ccc([N+](=O)[O-])s1, the outcome is reported as “inactive”. With CCCN1C(=O)c2ccc(C(=O)Nc3cc(C)ccc3O)cc2C1=O the outcome was “inactive”. For Cc1cc(C)c2c(N)c(C(=O)N/N=C/c3ccccc3)sc2n1, the outcome was “inactive”. With Cc1c(Cl)c([N+](=O)[O-])nn1Cc1ccc(C(=O)N/N=C\c2cc(Cl)ccc2O)o1 the outcome was “inactive”. With O=C(Nc1cccc(S(=O)(=O)N2CCCCC2)c1)c1ccc([N+](=O)[O-])o1 the outcome was “inactive”. With O=C(N/N=C\c1cc(Cl)ccc1O)c1ccc(S(=O)(=O)N2CCCCC2)cc1 the outcome was “inactive”. For O=C(Nc1ccc(S(=O)(=O)N2CCCCCC2)cc1)c1[nH]ncc1[N+](=O)[O-], the outcome was “inactive”. With O=C(CCl)Nc1cccc(S(=O)(=O)NC2=NCCCCC2)c1 the outcome was “inactive”. In the case of O=C(CSc1nnnn1-c1ccc(O)cc1)Nc1cccc(S(=O)(=O)N2CCCC2)c1, the outcome is reported as “inactive”. For COc1ccc(NS(=O)(=O)c2cc(NC(=O)CNC(=O)c3cccc(OC)c3)ccc2C)cc1, the outcome was “inactive”. With Cc1cccc(NC(=O)Cc2ccc(Br)cc2)n1 the outcome was “inactive”. With Cc1ccc(Nc2nnc(-c3ccccc3N)o2)cc1C the outcome was “inactive”. For COc1ccc(NC(=O)C2COc3ccccc3O2)cc1 (stereo not given), the outcome was “inactive”. With Cn1nnnc1Sc1ncnc2scc(-c3cccs3)c12 the outcome was “inactive”. For Cc1csc(NC(=O)Cc2c(F)cccc2Cl)n1, the outcome was “inactive”. With CC1(C)CC(=O)C=C(NC2=CC3OC(c4ccccc4)OCC3OC2=O)C1 (stereo not given) the outcome was “inactive”. With O=[N+]([O-])/C=C\c1ccc(N2CCCC2)c(F)c1 the outcome was “inactive”. For O=C(NCc1cccs1)c1nc2c(nnn2Cc2ccccc2Cl)c(=O)[nH]1, the outcome was “inactive”. For COc1ccc(C2C(C#N)=C(N)Oc3c2oc(CO)cc3=O)cc1 (stereo not given), the outcome was “inactive”. In the case of O=C(O)c1ccc(N/N=C/c2ccc3nccnc3c2)cc1, the outcome is reported as “inactive”. In the case of COc1cc([N+](=O)[O-])cc(/C=N/NC(=O)c2ccc(NC(=O)c3ccc(C)cc3)cc2)c1O, the outcome is reported as “inactive”. For CCN1CCN(c2ccc(S(=O)(=O)N3CCCCC3)cc2NC(=O)/C=C/c2ccc([N+](=O)[O-])cc2)CC1, the outcome was “inactive”. With CCN1CCN(c2ccc(S(=O)(=O)N3CCOCC3)cc2NC(=O)/C=C/c2ccc([N+](=O)[O-])cc2)CC1 the outcome was “inactive”. With O=C(NC1CCCC(C(F)(F)F)C1)c1ccc([N+](=O)[O-])o1 (stereo not given) the outcome was “inactive”. For COc1cccc(-c2ccc3c(N)c(C(=O)NC4CC4)sc3n2)c1, the outcome was “inactive”. For CC(Oc1cccc(Br)c1)C(=O)NNC(=O)c1ccccn1 (stereo not given), the outcome was “inactive”. With C/C(=N\NC(=O)C(c1ccccc1)c1ccccc1)c1ccccn1 the outcome was “inactive”. For CC1CCN(c2ccc(NC(=O)c3cccnc3)cc2)CC1, the outcome was “inactive”. For COC(=O)c1ccc(/C=N/Nc2nc(C)c(C)s2)cc1, the outcome was “inactive”. In the case of CS/C(N)=N/N=C/c1ccc2c(c1)OCO2, the outcome is reported as “inactive”. With COc1cc2c(cc1OC)C(C)N(S(=O)(=O)c1cnc(Cl)c(Cl)c1)CC2 (stereo not given) the outcome was “inactive”. For COc1cc(CN2CCC(C(N)=O)CC2)ccc1OCc1ccccc1, the outcome was “inactive”. For CCOc1ccc(N/C=C/C(=O)c2ccc(OC)c(OC)c2)cc1, the outcome was “inactive”. With N/C(=N\OC(=O)c1ccc(Cl)cc1Cl)c1ccncc1 the outcome was “inactive”. In the case of O=C1CN(c2ccccc2)C(=S)N1C(=O)c1ccccc1, the outcome is reported as “inactive”. In the case of O=C1C=CC(=C(c2ccc(O)cc2)c2ccc(O)cc2)C=C1, the outcome is reported as “inactive”. With COC(=O)CCS(=O)(=O)c1nc(-c2ccccc2)cc(C(F)(F)F)n1 the outcome was “inactive”. In the case of COc1ccccc1-c1cc(C(F)(F)F)nc(S(C)(=O)=O)n1, the outcome is reported as “inactive”. In the case of N=C1C(c2nc3ccccc3[nH]2)=C(O)CN1C1CCCCC1, the outcome is reported as “inactive”. For Cc1ccc(C(=O)Nc2ccccc2Cl)cc1, the outcome was “inactive”. With Cc1cc(C(=O)CCl)c(C)n1CCc1ccc(F)cc1 the outcome was “inactive”. With Cc1ccc2nc(NC(=O)CSCC(=O)OCC(=O)c3ccccc3)sc2c1 the outcome was “inactive”. In the case of CCCCN=C(C)c1c(O)c2ccccc2oc1=O, the outcome is reported as “inactive”. In the case of O=C(Nc1ccc(Cl)cc1)Nc1cccc(C(=O)O)c1, the outcome is reported as “inactive”. In the case of COc1ccc(NC(=O)NC(=O)c2ccccc2)cc1, the outcome is reported as “inactive”. In the case of Cc1oc(=O)c(NC(=O)c2ccccc2)cc1C(=O)c1ccccc1, the outcome is reported as “inactive”. For Cc1ccc(NC(=O)c2ccccc2)cc1, the outcome was “inactive”. In the case of COc1ccc(COC(=O)c2cc([N+](=O)[O-])ccc2N2CCOCC2)cc1F, the outcome is reported as “inactive”. In the case of CN(C)c1ccc(/C=C/c2cccc[n+]2[O-])cc1, the outcome is reported as “inactive”. For Cc1ccc(NC(=O)Cc2noc3ccccc23)cc1, the outcome was “inactive”. With CC(=NNc1nc2ccccc2o1)c1cc2ccccc2cn1 the outcome was “inactive”. With COC(=O)c1ccc(COc2ccc3c(c2)CCC3)o1 the outcome was “inactive”. In the case of Fc1ccc(-c2nnc(-c3ccc(F)cc3)o2)cc1, the outcome is reported as “inactive”. With COc1cccc(-c2nnc3sc(-c4cccs4)nn23)c1 the outcome was “inactive”. With Nc1ncnc(Sc2ncccn2)c1[N+](=O)[O-] the outcome was “inactive”. For O=C(CSc1ccccn1)c1ccc2c(c1)OCO2, the outcome was “inactive”. For O=C(CCl)N1CCN(S(=O)(=O)c2ccc3c(c2)CCC3)CC1, the outcome was “inactive”. In the case of O=C(Nc1nc(-c2ccccn2)cs1)c1ccc([N+](=O)[O-])o1, the outcome is reported as “inactive”. In the case of N#C/C(=C(/O)CCl)c1nc2ccccc2[nH]1, the outcome is reported as “inactive”. In the case of C/C(=C\c1ccccc1)C(=O)Nc1ccc(Cl)cn1, the outcome is reported as “inactive”. In the case of COc1cc(SC)ccc1C(=O)NCCOc1ccccc1Cl, the outcome is reported as “inactive”. In the case of CCn1c(=O)c(C(=O)NCc2ccccc2Cl)c(O)c2ccccc21, the outcome is reported as “inactive”. For COCCNC(=O)c1cc2sc3ccccc3c2s1, the outcome was “inactive”. With O=c1nc(N/N=C/c2ccccn2)cn[nH]1 the outcome was “inactive”. For O=C(CCl)N(c1ccccc1)c1c[nH]c2ccccc12, the outcome was “inactive”. With Cc1ccc(NC(=O)Nc2ccccc2)nc1 the outcome was “inactive”. For FC(F)(F)c1cc(CCN2CCNC[C@@H]2Cc2ccccc2)cc(C(F)(F)F)c1, the outcome was “inactive”. For CCSc1ccccc1C(=O)n1nnc2ccccc21, the outcome was “inactive”. With Cc1cc(C(=O)COc2cccnc2[N+](=O)[O-])c(C)n1-c1ccccc1 the outcome was “inactive”. For Cc1cc(C)c2ccc(N)nc2c1O, the outcome was “inactive”. For Cc1cc(C(F)(F)F)c2c(N)c(C(=O)Nc3cc(C)on3)sc2n1, the outcome was “inactive”. In the case of O=C(Cn1cnc2c(oc3ccccc32)c1=O)c1ccccc1, the outcome is reported as “inactive”. With Cc1nc(C)c(C(=O)N/N=C/c2cc(Br)ccc2O)s1 the outcome was “inactive”. With CCCCNc1nc(=S)n(-c2ccccc2)c(C)c1C(C)=O the outcome was “inactive”. For COCCn1c(C)cc(C(=O)COC(=O)c2ccccc2Br)c1C, the outcome was “inactive”. With CCC(=O)NCCc1nc2cc(NC(=O)c3cccc([N+](=O)[O-])c3)ccc2n1C the outcome was “inactive”. In the case of CC(C)(C)c1ccc(/C=N/Nc2ccc(C(=O)O)cc2)cc1, the outcome is reported as “inactive”. With Cc1ccc(/C=N/Nc2ccc(C(=O)O)cc2)s1 the outcome was “inactive”. With COc1cccc(CNc2nc3ccccc3n2C)c1O the outcome was “inactive”. For CC(=O)N(c1nnc(-c2cccc(C)c2)s1)C1CCCC1, the outcome was “inactive”. With CCOC(=O)c1ccc2nc(C)c(CCC(C)=O)c(Cl)c2c1 the outcome was “inactive”. For CCCOCc1ccc(O)c2ncccc12, the outcome was “inactive”. In the case of O=S(=O)(c1ccc(Cl)cc1)N1CCN(Cc2ccc(O)c3ncccc23)CC1, the outcome is reported as “inactive”. With O=C(CSC(=S)N1CCCCC1)c1c(F)cccc1F the outcome was “inactive”. With c1ccc(Cc2cc(-c3ccccc3)on2)cc1 the outcome was “inactive”. With COc1cc2c(c(OC)c1OC)-c1ccc(OC)c(=O)cc1C(NC(C)=O)CC2 (stereo not given) the outcome was “inactive”. For CCN1c2ccccc2NC2C1C(C(C)=O)C(=O)N2c1ccc(Cl)cc1 (stereo not given), the outcome was “inactive”. In the case of COc1cnc(-c2ccccn2)nc1NC(C)C, the outcome is reported as “inactive”. With N#CCSc1nc2ccccc2c2nc3ccccc3n12 the outcome was “inactive”. For Cc1ccc(SCc2cn3cc(Cl)ccc3n2)cc1, the outcome was “inactive”. For CC(=O)Nc1ccc(S(=O)(=O)N2CCn3cccc3C2C)cc1 (stereo not given), the outcome was “inactive”. For CN1CCN(C2=C(NS(=O)(=O)c3cccs3)C(=O)c3ccccc3C2=O)CC1, the outcome was “inactive”.
